The values that follow come from ChEMBL document CHEMBL1157539, “Thousands of chemical starting points for antimalarial lead identification” (Nature, 2010).

The structures appear in SMILES notation.

The first assay concerns Plasmodium falciparum. Briefly: GSK_TCMDC: Inhibition of Plasmodium falciparum 3D7 in whole red blood cells, using parasite LDH activity as an index of growth. Test compounds present at 2uM. The format is functional.
In general, Inhibition refers to the share of the control response that was lost under treatment. Read a low Inhibition as a response near the control. As to `Cc1cc(NCCCCCCN)nc(Nc2ccc(Cl)cc2)n1`, the Inhibition amounted to 100%.

As to `CCc1ccc(CN2CCC(NC(=O)c3cc(-c4ccc(N(C)C)cc4)cs3)C2)cc1.O=C(O)C(F)(F)F` (stereo unspecified), the Inhibition came to 90%.

Take `N=C1NC(=N)N(OCCCCCCON2C(=N)NC(=N)NC2C=Cc2ccccc2)C(C=Cc2ccccc2)N1` (stereo unspecified): the Inhibition amounted to 97%.

`O=c1sn(-c2csc3ccccc23)c2ccccc12`: the Inhibition was 94%.

A further assay concerns Plasmodium falciparum. Briefly: GSK_TCMDC: Inhibition of Plasmodium falciparum Dd2 in whole red blood cells, using parasite LDH activity as an index of growth. Test compounds present at 2uM. Type of assay: functional.
The compound `Cc1ccc(OCC2CCN(c3ncc(C(=O)NC4CC4)cc3Cl)CC2)cc1` showed an Inhibition of 72%.

Take `c1ccc(CN2CCN(c3cc(-c4cncc(-c5ccccc5)c4)nc(-c4ccccc4)n3)CC2)cc1`: the Inhibition is recorded as 12%.

Compound `CCCCCCN1CCN(Cc2cccc(NC(=O)c3ccc(Cl)c(Cl)c3)c2)CC1.O=C(O)C(F)(F)F` registered an Inhibition of 51%.

In turn, `Cl.O=C(NC1CCC(CCN2CCc3ccc(-c4cnccn4)cc3CC2)CC1)c1cccc(-n2cccn2)c1` (stereo unspecified) came in with an Inhibition of 1%.

`O=C(O)C(F)(F)F.OCCN1CCN(Cc2ccc(-c3cccc(-c4nc5cc(C(F)(F)F)ccc5[nH]4)c3)cc2)CC1` registered an Inhibition of 83%.

Regarding `O=C(Nc1cc(Cl)c(Cl)cc1NC(=O)c1cccc(-c2ccccc2)c1O)c1cccc(-c2ccccc2)c1O`, the Inhibition was found to be 100%.

On to `CNc1nc(N/N=C/c2cc3c(cc2[N+](=O)[O-])OCO3)nc(Nc2cccc(C(F)(F)F)c2)n1`, for which the Inhibition was determined as 60%.

On to `Fc1ccc2c(NN=Cc3ccc(Cl)cc3)ccnc2c1`, for which the Inhibition is 99%.

In turn, `Cc1ccc(NC(=O)c2ccc3nccnc3c2)cc1OC1CCN(Cc2ccc(F)cc2)CC1.O=C(O)C(F)(F)F` gave an Inhibition of 24%.

`COc1ccc(NC(=O)Nc2ccc(C)c(-c3ccc(C(=O)NCCN4CCCC4)cc3)c2)cc1` came in with an Inhibition of 1%.

`N#Cc1ccc(CN2CCCN(Cc3cccc(NC(=O)c4ccc(-c5ccccc5)cc4)c3)CC2)cc1.O=C(O)C(F)(F)F` registered an Inhibition of 12%.

Consider `CN(C)C(=O)c1cc(CNCc2ccccc2)ccc1-c1cccc(CNCc2ccc(-c3ccccc3)cc2)c1.O=C(O)C(F)(F)F`, for which the Inhibition stood at 12%.

`CN1CCC(Oc2ccc(NC(=O)c3ccc4c(=O)n(Cc5ccccc5)cnc4c3)cc2Cl)CC1` registered an Inhibition of 20%.

In the case of `Cl.Clc1ccc(CCNCCCCCCNCCc2ccc3c(c2)OCO3)cc1`, the Inhibition stood at 11%.

In turn, `COc1cc(F)c2nccc([C@@H](O)CN3CCC(NCc4nc5cccc(F)c5[nH]4)CC3)c2c1.O=C(O)C(=O)O` yielded an Inhibition of 5%.

In turn, `Cc1c(CNCCCNc2nc3cscc3[nH]2)sc(C(F)F)c1Br.Cl` registered an Inhibition of 11%.

`CCOC(=O)c1ccc(NC(=O)Nc2ccc(-c3cccc(-c4nc5cc(F)ccc5[nH]4)c3)cc2)cc1` registered an Inhibition of 100%.

`c1ccc(-c2nc(Nc3nc4ccccc4[nH]3)[nH]c2-c2ccccc2)cc1`: the Inhibition was found to be 61%.

`COc1ccc2nccc(NC(=O)C3(O)CCC(NCc4ccc5c(c4)NCCS5)CC3)c2n1.Cl` (stereo unspecified) yielded an Inhibition of 64%.

Compound `Cc1cccc2nc(-c3cccc(-c4cccc(NC(=O)C(C)CN(C)C)c4)c3)[nH]c12` (stereo unspecified) displayed an Inhibition of 97%.

As to `Cc1cc(NCC(C)C)c2[nH]nc(-c3ccccc3)c2n1`, the Inhibition is 30%.

`COc1ccc(Nc2ncc3c(-c4cccc(NC(=O)Cc5cccc(F)c5)c4)c[nH]c3n2)cc1OC` returned an Inhibition of 68%.

`CCCC(C)Nc1nc(C)cc(N[C@@H](Cc2ccccc2)C(=O)Nc2ccccc2)n1.O=C(O)C(F)(F)F` (stereo partly specified) registered an Inhibition of 67%.

`CC(C)c1cc(Oc2c(I)cc(CCNC(=N)N)cc2I)ccc1O.Cl` registered an Inhibition of 54%.

Compound `Cc1ccccc1NC(=O)C1CSCN1C(=O)OCc1ccccc1` (stereo unspecified) came in with an Inhibition of 0%.

For the compound `COc1ccc(-c2ccc(NC(=O)c3ccc(C#N)cc3)cc2)cc1CN1CCNCC1.O=C(O)C(F)(F)F`, the Inhibition stood at 42%.

As to `O=C(/C=C/c1ccc(Cl)c(Cl)c1)N1CCCC(CCCN2CCC(c3c[nH]c4ccccc34)CC2)C1` (stereo unspecified), the Inhibition was determined as 15%.

As for `COc1ccc([N+](=O)[O-])cc1N(Cc1ccccc1-c1ccccc1)S(=O)(=O)c1ccc(C(F)(F)F)cc1[N+](=O)[O-]`, the Inhibition turned out to be 92%.

Compound `COc1ccc(CN2CCCC(N3CC4(OC3=O)c3ccccc3-c3ccccc34)C2)c(O)c1` (stereo unspecified) had an Inhibition of 34%.

Consider `O=C(NCCCCCCNCc1ccc(-c2ccccc2)cc1)Nc1ccc(Cl)c(Cl)c1`, for which the Inhibition was 2%.

The compound `COc1cc(C(=O)Nc2ccc(-c3nc4ccccc4[nH]3)cc2)cc(OC)c1OC` had an Inhibition of 33%.

As to `CC(Cc1ccc(C(=O)OCCOC(=O)c2ccc(CC(C)NCC(O)c3cccc(C(F)(F)F)c3)cc2)cc1)NCC(O)c1cccc(C(F)(F)F)c1` (stereo unspecified), the Inhibition is reported as 86%.
